This is one part of a sample in which hits are shown more often than they occur.
Tg IFNy HTS: T. gondii growth inhibition under IFN-gamma; activity change, negative = inhibition, % (concentration not given with the values); 69,000 compounds, 3.8% hits; AID 1259416; Toxoplasma gondii growth in IFN-gamma-treated host cells; stronger effect = lower value; in the data active = activity change below about -70%, passing the limit was not always enough;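 note: host cells are HeLa cells infected with Toxoplasma gondii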
Starred values were filed as active, the others as inactive; i = inactive; ! = not confirmed by another sample.

SMILES	Tg IFNy HTS
CS(=O)c1ccc(-c2nc(-c3ccc(F)cc3)c(-c3ccncc3)[nH]2)cc1 (stereo not given)	-90*
CC(C)(C)C(=O)N1CCN(C2c3ccccc3-c3ccccc32)CC1	-94*
COc1cc(OC)cc(-c2nc(N)c3c(C)c(-c4ccc(OC)c(OC)c4)sc3n2)c1	-65
CCCC(C)c1nnc(NC(=O)c2noc(C)c2COC)s1 (stereo not given)	-4
Cc1sc(-c2nc(C(C)C)cs2)cc1S(=O)(=O)N1CCC(C)CC1	-89*
Cc1c(C(=O)N2CC(C)CC(C)C2)oc2ccc3c(c12)C(=O)CC1(CCCCC1)O3 (stereo not given)	-51
CCN(CC)CCCNS(=O)(=O)c1ccc2[nH]c(=O)ccc2c1	66
O=C(NCCc1ccc(Cl)cc1)C(c1ccccc1)c1ccccc1	-11
CN(C)C(=O)CC1CC2(CCN(C(=O)COc3ccccc3)CC2)Oc2ccccc21 (stereo not given)	92
COc1ccc(-c2nc3c(s2)CN(S(=O)(=O)c2ccc(C)cc2)CC3)cc1OC	-87*
O=C(Nc1ccc(Br)cc1)C1CC(c2c(F)cccc2Cl)=NO1 (stereo not given)	0
Cc1nn(C)c(C)c1CCC(=O)N[C@@H]1CCC(=O)N[C@H]1C1CC=CCC1 (stereo not given in full)	10
O=C(c1ccc[nH]1)N1CCC2(CCCN2CC2CC2)CC1	-43
CCCN1CCC(c2cc3c(ncn3C)c(-c3ccc(OC)cc3)n2)CC1	6
Cc1cccc(-c2nc(Cc3noc(-c4ccncc4)n3)c(C)o2)c1	7
CCCCCC/C=C/C=C\CCCCCCCC(=O)O	7
COc1cc(-c2ccn[nH]2)ccc1NC(C)=O	-46
CC(C)(C)CN1CC2CN(S(=O)(=O)c3ccccc3)CC2C1 (stereo not given)	-3
CN(Cc1ccccc1)c1ncccc1CNC(=O)c1ccon1	7
CN(C)CC1CN(c2ncc(F)cn2)Cc2nccn2C1 (stereo not given)	-38
Cc1cccc(Nc2nc(C(=O)NCc3cccc(Cl)c3)nc3ccccc23)c1	-96*
O[C@@H]1CN(Cc2c(Cl)nc3sccn23)CC[C@H]1c1ccc2c(c1)OCO2	-43
CCC#CCn1nc(C2CCNCC2)n(Cc2ccccc2)c1=O	1
Cc1ccc(C)c(NC(=O)Cn2ncc3c(N4CCCCCC4)ncnc32)c1	63
Cc1cc(C(=O)Nc2ccc3c(c2)C(=O)N(C)[C@H]2CC[C@H](CC(=O)NCc4ccc(-c5ccccc5)cc4)O[C@H]2CO3)no1	-62
SMILES	Tg IFNy HTS
CC[C@H](CO)Nc1nc(NCc2ccc(-c3ccccn3)cc2)c2ncn(C(C)C)c2n1	-79*
Cc1cc(C(=O)N2CCC3(CN(C)C(=O)O3)C2)cc2sc(N)nc12 (stereo not given)	82
CCOC(=O)c1nc(-c2cccc(-n3cccc3)c2)no1	-18
COC(=O)c1ccc(NC(=O)c2ccccc2SC)cc1	92
COc1ccccc1CNC(=O)c1c(O)c2cccnc2n(-c2cccc(F)c2)c1=O	234
c1coc(CN2C[C@H](N3CCOCC3)[C@H]3OCCC[C@@H]32)c1	0
CCCc1ccc(S(=O)(=O)N2CCc3nc(-c4cccc(OC)c4)sc3C2)cc1	2
Oc1cc(-c2csc3ccccc23)cc2c1OCCN(CCn1cncn1)C2	-32
COc1cc(OC)cc(C(=O)N2CSC[C@@H]2C(=O)NCCc2csc(-c3ccccc3)n2)c1	-60
CCN(C(=O)c1cccc(NC(=O)CSc2nncn2C)c1)c1ccccc1	7
CCc1ccccc1C(=O)N1CCC(Cc2cccc(C(=O)O)c2)CC1	3
CC(C)(C)C(=O)N1CCN(c2cccc(Cl)c2)CC1	-44
Cc1cccc(Nc2nc(C(=O)Nc3ccccc3Br)nc3ccccc23)c1	36
COC(=O)c1ccccc1SCc1ccccc1	2
CN(CC(=O)Nc1cccnc1)S(=O)(=O)c1ccc(Cl)cc1	-53
Cc1cccc(C)c1NC(=O)c1c(O)c2ccccc2n(-c2ccccc2)c1=O	-105*
Cc1oc(-c2ccccc2)nc1CN1C(=O)CSc2ccc(S(=O)(=O)N3CCCCCC3)cc21	-95*
O=C(CSc1n[nH]c(=O)n1-c1ccccc1C(F)(F)F)c1ccc(F)cc1	-29
CCn1ccc2cc(S(=O)(=O)N3CCC(C(=O)NCCCN4CCCC4)CC3)ccc21	-8
CC(C)NC(=O)C1Cn2ccnc2C2(CCN(C(=O)c3cccn3C)CC2)O1 (stereo not given)	6
Cc1cc(C)n(-c2cccc(CN3CCC(N)(C(=O)O)C3)c2)n1 (stereo not given)	7
COc1ccc(C(=O)N2CCOC(CCCc3ccccc3)C2)c(O)c1 (stereo not given)	-5
Cc1cn(-c2cc(NC(=O)c3ccc(C)c(Nc4nccc(-c5cccnc5)n4)c3)cc(C(F)(F)F)c2)cn1	-77*!
C[C@@H]1CN([C@@H](C)CO)S(=O)(=O)c2ccc(C#CCC3CCCC3)cc2O[C@H]1CN(C)C(=O)c1cnccn1	-62
Cc1ncc(C)c(N2C[C@@H]3CN(C(=O)C4CC4)C[C@]3(C(=O)O)C2)n1	-1
SMILES	Tg IFNy HTS
O=C(NCCCc1ccccc1)c1nc(Nc2ccccc2)c2ccccc2n1	-46
O=C1CN(C(=O)c2coc(CN3CCN(Cc4ccccc4)CC3)n2)CCCN1	0
Cc1ccc(-c2nnc(-c3nc(NCCCN4CCc5ccccc5C4)c4ccccc4n3)o2)cc1	-118*
CS(=O)(=O)N[C@@H]1CCN(CC2CC2)[C@@H]1Cc1cccnc1	5
CCn1cc(Cn2cc(-c3ccc(OC)cc3OC)nn2)cn1	-42
Cc1ccccc1-c1nc(Cn2nnc(C(=O)Nc3ccc(Br)cc3F)c2C)c(C)o1	24
O=C(NCc1ccccc1F)c1nc(Nc2ccccc2)c2ccccc2n1	-20
Cn1cc(C[C@H]2[C@@H](O)CCN2C(=O)Cc2cccc(F)c2)cn1	23
CNC(=O)C[C@@H]1CO[C@@H]2CN(C(=O)N3CCCC3)C[C@@H]12	22
COc1ccc(COc2ccc(Cc3cnc(N)nc3N)cc2OC)cc1	-77*
COc1ccc(-c2nc3c(s2)CN(C(=O)Nc2ccc(C)c(C)c2)CC3)cc1	-95*
O=S(=O)(c1ccc(Cl)cc1)N1CCc2nc(-c3ccccc3)sc2C1	19
COc1ccc(S(=O)(=O)Nc2ccc3c(c2)C(=O)N([C@H](C)CO)C[C@@H](C)[C@@H](CN(C)S(=O)(=O)c2ccc(Cl)cc2)OCCCC[C@@H](C)O3)cc1	-110*
O=C(c1cccnc1Oc1ccccc1)N1CCN(C2c3ccccc3-c3ccccc32)CC1	-34
COc1cc(Nc2nc(SCc3ccc(C(C)(C)C)cc3)nc3ccccc23)cc(OC)c1	-11
CCOc1ccc(CNC(=O)Cn2ncc3c(N4CCC(C)CC4)ncnc32)cc1OCC	189
Cc1nc(CN(C)C(=O)c2cccc(CC3CCNCC3)c2)no1	-7
Nc1ncc(C(=O)Nc2cnc3n2CCCC3)c(-c2ccccc2)n1	2
C[C@]12CC[C@@H]3c4ccc(O)cc4CC[C@H]3[C@@H]1CC[C@@H]2O	-84*
C[C@@H]1CCCCO[C@@H](CN(C)S(=O)(=O)c2ccc(Cl)cc2)[C@@H](C)CN([C@@H](C)CO)C(=O)c2cc(NC(=O)Nc3ccc(C(F)(F)F)cc3)ccc2O1	176
CN(Cc1cc(-c2ccc(F)cc2)c[nH]c1=O)CC(O)Cn1ccc2ccccc21 (stereo not given)	225
Cc1nc2ccc(Cl)cn2c1C(=O)NCC1(c2ccccc2F)CCOCC1	3
c1ccc(N/N=C2/CCCc3nonc32)cc1	40
Cc1cnn(Cc2nc(-c3ccc(NC(=O)CCc4ccccc4)cc3)oc2C)c1	-84*
